Data: ChEMBL document CHEMBL4513146, “CO-ADD screening of Karazin Kharkiv National University (Ukraine) compounds”
Results with a measured potency or affinity are listed apart.

Experiments:
Klebsiella pneumoniae = details: Concentration 32 ug.mL-1;; ASSAY_TEST Inhibition of Bacterial Growth; detection method Absorption (OD600); MEDIA CAMHB; plate type 384well; NBS; CORNING #3640; time 18 hr
Candida albicans = details: Concentration 32 ug.mL-1; ASSAY_TEST Inhibition of Fungal Growth; detection method Absorption (OD530)
Cryptococcus neoformans = details: Concentration 32 ug.mL-1; ASSAY_TEST Inhibition of Fungal Growth; detection method Resazurin; Absorption (OD600-OD570); plate type 384well; NBS; CORNING #3640

SMILES	Inhibition (Klebsiella pneumoniae) [%]	Inhibition (Candida albicans) [%]	Inhibition (Cryptococcus neoformans) [%]
Cc1ccc2c(c1)N(C(=O)Cn1nc3ccc(SC(C)(C)C)nn3c1=O)CCO2	14.93	9.3	-18.35
Cc1nnc2ccc(S(=O)(=O)N(Cc3cccc(F)c3)c3ccc4c(c3)OCO4)cn12	1.28	3.36	-7.24
COc1cccc(C(=O)CSc2nnc3c(=O)n(-c4ccc(F)cc4)ccn23)c1	7.79	2.89	-4.94
CCCCc1ccc(NC(=O)CSc2nnc3c4cc(-c5ccc(C)cc5)nn4ccn23)cc1	4.94	0.26	-7.77
COc1cccc(-n2ccn3c(SCC(=O)Nc4ccc(OC)c(OC)c4)nnc3c2=O)c1	16.13	5.16	-5.69
O=c1c2sccc2n2c(=O)n(Cc3cccc(Cl)c3)nc2n1Cc1cccs1	3.75	61.44	-14.34
CC1CC(C)CN(c2nccn3c(=O)n(CC(=O)Nc4cccc(C(F)(F)F)c4)nc23)C1 (stereo not drawn)	12.34	1.5	-9.37
COc1ccc(-c2cc3c4nn(CC(=O)Nc5cccc(C(C)=O)c5)c(=O)n4ccn3n2)cc1	3.99	4.25	-13.63
CCC(Sc1nnc2c(=O)n(-c3cccc(OC)c3)ccn12)C(=O)Nc1cc(OC)ccc1OC (stereo not drawn)	1.63	1.95	-10.37
COc1ccc2[nH]cc(C(=O)CSc3nnc4c(=O)n(-c5ccc(C)c(C)c5)ccn34)c2c1	2.12	0.06	-6.08
CSc1ccc(CNC(=O)Cn2nc3c(Oc4ccccc4)nccn3c2=O)cc1	13.75	0.62	-8.38
COc1ccc(-c2cc3c4nnc(SCC(=O)NCc5ccc(Cl)cc5)n4ccn3n2)cc1	6.35	-0.75	-28.86
CC(C)Cn1c(=O)c2sccc2n2c(=O)n(CC(=O)N3CCC(Cc4ccccc4)CC3)nc12	-9.43	0.45	-94.76
Cc1oc(-c2cccc(Cl)c2)nc1CSc1nc2ccccc2n2c(C)nnc12	5.28	6.15	-6.37
COc1ccc(NC(=O)Cn2nc3c(Oc4cccc(F)c4)nccn3c2=O)cc1	-11.98	4.65	-6.95
Cc1cc(C)cc(N(Cc2ccccc2F)S(=O)(=O)c2cccn3c(C)nnc23)c1	2.04	1.9	-4.5

SMILES	Inhibition (Klebsiella pneumoniae) [%]	Inhibition (Candida albicans) [%]	Inhibition (Cryptococcus neoformans) [%]
COc1cccc(-n2ccn3c(SCC(=O)NCc4ccc(C)cc4)nnc3c2=O)c1	8.21	2	-8.56
CCOc1ccc(NC(=O)Cn2nc3c4c5c(sc4ncn3c2=O)CCCC5)cc1	5.11	2.52	-9.01
O=C(Cn1nc2c3sc(N4CCCC4)nc3ncn2c1=O)Nc1ccccc1Cl	7.88	4.36	-9.84
Cc1c(Cl)cccc1-n1ccn2c(SCC(=O)c3c[nH]c4ccccc34)nnc2c1=O	3.37	2.26	-4.72
CCOC(=O)c1ccc(NC(=O)Cn2nc3ccc(-c4ccc(Cl)cc4)nn3c2=O)cc1	8.58	-0.49	-7.91
Cc1cc(C)c(NC(=O)Cn2nc3c(N4CCN(c5ccccc5)CC4)nccn3c2=O)c(C)c1	10.19	11.4	-7.74
CCC(C)NC(=O)Cn1nc2ccc(SCc3ccc(Cl)cc3)nn2c1=O (stereo not drawn)	12.21	3.51	-20.85
Cc1nnc2c(SCC(=O)Nc3cccc(Br)c3)nc3ccccc3n12	10.33	5.04	-3.71
Cc1ccc(Cl)cc1N1CCN(C(=O)CCc2nnc3c4cc(-c5ccccc5)nn4ccn23)CC1	5.47	0.3	-6.62
Cc1ccc(C)c(NC(=O)Cn2nc3c4cc(-c5ccc(C)c(C)c5)nn4ccn3c2=O)c1	5.73	-1.76	-22.88
O=C(Cn1nc2ccc(-c3ccccc3)nn2c1=O)NC1CCCCC1	16.29	0.48	-16.53
COc1ccc(-c2cc3c4nn(CC(=O)NCc5ccc(Cl)cc5)c(=O)n4ccn3n2)cc1	20.18	0.12	-24.2
COc1cccc(-n2ccn3c(SC(C)C(=O)c4ccc(C)c(C)c4)nnc3c2=O)c1 (stereo not drawn)	3.32	2.99	-3.88
CCc1nnc2c(SCC(=O)Nc3ccc(C)cc3Cl)nc3ccccc3n12	11.28	1.59	-8.66
Cc1ccc(NC(=O)Cn2nc3c(N4CCCC4)nccn3c2=O)cc1Cl	13.96	0.98	-21.34
